Screening data: PubChem BioAssay, Broad Institute
Pf Dd2 inh – inhibitors of Plasmodium falciparum Dd2 growth; 94,000 tested, 2.3% active; P. falciparum Dd2 growth, SYBR Green, 72 h; hits give low values; activity change, % at 10 µM; AID 1159554; in the data active = activity change below about -80%
T cruzi growth – blocks T. cruzi growth in NIH3T3 culture. T. cruzi beta-gal in NIH3T3, GalScreen luminescence, 90 h. inhibition, % at 8.34 µM. 77,000 tested, 5.9% active. AID 624255;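 active = mean inhibition above about 93%, with at least 55% of replicates each passing it, limit read from the data, passing the limit was not always enough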
C diff growth – inhibitors of Clostridium difficile growth; 86,000 tested, 0.25% active; Clostridium difficile clinical isolate growth, OD600, 24 h; hits give low values; growth activity, negative = inhibition, % at 16 µg/mL (by protocol); AID 1259249;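 active = mean growth activity at or below -80% and every replicate also at or below -80%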
Of the large screens only hits and unclear results are named; the others gave an inactive call. In the library only some 6.7% were active in any assay of this set; here they are far more common.

CCC(=O)N1CCC2(CC1)CN(Cc1ccc3c(c1)OCO3)[C@@H](CO)c1c2c2ccc(OC)cc2n1C	Pf Dd2 inh -91.0 (no result: T cruzi growth)
CC(C)C#Cc1ccc2c(c1)O[C@@H](CN(C)C(=O)C1CCCCC1)[C@H](C)CN([C@@H](C)CO)S2(=O)=O	Pf Dd2 inh -82
Cc1ccc(S(=O)(=O)N(C)C[C@H]2Oc3c(NC(=O)Nc4cccc5ccccc45)cccc3C(=O)N([C@H](C)CO)C[C@H]2C)cc1	none (no result: T cruzi growth)
OC[C@@H]1Nc2ccc(C#Cc3ccc(F)cc3)cc2[C@H]2NCC[C@@H]12	Pf Dd2 inh -89.5 (no result: T cruzi growth)
CCC(=O)N1CC2(CCN(C(=O)Nc3ccc(F)cc3)CC2)c2c([nH]c3cc(OC)ccc23)[C@@H]1CO	none (no result: T cruzi growth)
Cc1noc(C)c1S(=O)(=O)Nc1ccc2c(c1)C(=O)N([C@@H](C)CO)C[C@@H](C)[C@@H](CN(C)C(=O)CCC(F)(F)F)OCCCC[C@H](C)O2	none
C[C@H](NC(=O)C[C@H]1C[C@@H]2c3cc(NC(=O)Nc4ccc(C(F)(F)F)cc4)ccc3O[C@@H]2[C@@H](CO)O1)c1ccccc1	none
C[C@@H]1CN([C@@H](C)CO)S(=O)(=O)c2ccc(C3=CCCC3)cc2O[C@H]1CN(C)C(=O)CN(C)C	none
Cc1ccc(S(=O)(=O)Nc2cccc3c2O[C@@H](CN(C)Cc2ccc(C(=O)Nc4ccccc4N)cc2)[C@@H](C)CN([C@H](C)CO)C3=O)cc1	Pf Dd2 inh -82.7 (no result: T cruzi growth)
C[C@@H]1CN([C@@H](C)CO)C(=O)c2cccc(NC(=O)c3ccncc3)c2O[C@H]1CN(C)Cc1ccccc1	none
O=C(C[C@@H]1CC[C@@H](NC(=O)Nc2cccc(F)c2)[C@H](CO)O1)NCC1CCCCC1	none (no result: T cruzi growth)
Cc1ccc(-c2ccc([C@@H]3[C@H](CO)N4CCCCN(C(=O)Nc5cccc(F)c5)C[C@@H]34)cc2)cc1	C diff growth -98
COc1ccc(C#Cc2ccc([C@H]3[C@@H](CO)N4CCCCN(Cc5ccncc5)C[C@H]34)cc2)cc1	Pf Dd2 inh -83.4
CCC(=O)N1CC2(CN(C(=O)Cc3ccccc3)C2)c2c(n(C)c3cc(OC)ccc23)[C@@H]1CO	none (no result: T cruzi growth)
COc1ccc2c3c([nH]c2c1)[C@@H](CO)NCC31CCN(C(=O)C2CCOCC2)CC1	Pf Dd2 inh -82 (no result: T cruzi growth)
C[C@@H]1CN([C@@H](C)CO)C(=O)c2cccc(NS(=O)(=O)c3ccc(Cl)cc3)c2O[C@H]1CN(C)C(=O)NC1CCCCC1	none
CC(C)NC(=O)N(C)C[C@H]1OCCCC[C@@H](C)Oc2ccc(NS(=O)(=O)c3ccc(F)cc3)cc2C(=O)N([C@@H](C)CO)C[C@@H]1C	none (no result: Pf Dd2 inh)
Cc1ccc(S(=O)(=O)N(C)C[C@H]2Oc3ccc(NC(=O)NC4CCCCC4)cc3CC(=O)N([C@@H](C)CO)C[C@H]2C)cc1	none
C[C@H]1CN([C@@H](C)CO)C(=O)c2cccc(NC(=O)CCCCCC(=O)Nc3ccccc3N)c2O[C@H]1CN(C)CC1CCCCC1	Pf Dd2 inh -83 (no result: T cruzi growth)
COCC(=O)Nc1ccc2c(c1)C(=O)N(C)C[C@H](OC)[C@H](C)CN(Cc1cccc(F)c1)[C@@H](C)CO2	Pf Dd2 inh -82 (no result: C diff growth)
O=C(C[C@H]1CC[C@H](NC(=O)Nc2cccc(F)c2)[C@@H](CO)O1)NCC1CCCCC1	none (no result: T cruzi growth)
O=C(Nc1ccc(F)cc1)N[C@@H]1CC[C@@H](CCNS(=O)(=O)c2cccc(Cl)c2)O[C@@H]1CO	none
CCC(=O)N1[C@@H]2c3ccc(-c4cccc(F)c4)c(=O)n3C[C@@H]2[C@@H](CO)[C@@H]1C(=O)N1CCCCC1	none (no result: T cruzi growth)
COc1ccccc1CN1C[C@@H]2N[C@H](C1)[C@@H]2c1ccc(-c2cccnc2)cc1	Pf Dd2 inh -87 (no result: T cruzi growth)
COc1cccc(-c2ccc3c(c2)[C@H]2[C@H](CCN2S(=O)(=O)c2ccccc2OC)[C@@H](CO)N3)c1	none
C[C@H]1CN([C@@H](C)CO)C(=O)c2cc(NS(=O)(=O)c3ccc(F)cc3)ccc2O[C@@H]1CN(C)CC1CC1	none (no result: T cruzi growth)
COc1cccc(C#Cc2ccc3c(c2)O[C@H](CN(C)C(=O)c2ccccn2)[C@H](C)CN([C@@H](C)CO)S3(=O)=O)c1	T cruzi growth 116
CC(C)NC(=O)N(C)C[C@@H]1Oc2cc(C#C[C@@H](C)O)ccc2S(=O)(=O)N([C@H](C)CO)C[C@@H]1C	none (no result: T cruzi growth)
O=C(C[C@H]1C[C@H]2c3cc(NC(=O)NC4CCCC4)ccc3O[C@H]2[C@H](CO)O1)NCc1ccc(-c2ccccc2)cc1	none
COc1ccc(CN2CC3(CN(C(=O)Cc4ccccc4)C3)c3c([nH]c4cc(OC)ccc34)[C@H]2CO)cc1	Pf Dd2 inh -89 (no result: T cruzi growth)
O=C(C1CC1)N1C[C@H]2[C@@H](c3ccccc31)[C@H](CO)N2S(=O)(=O)c1ccccc1	none
CC(C)NC(=O)Nc1ccc2c(c1)CC(=O)N([C@H](C)CO)C[C@@H](C)[C@@H](CN(C)S(=O)(=O)c1ccccc1)O2	none
COc1ccccc1CN1CC[C@@H]2[C@H](CO)Nc3ccc(C#Cc4ccccc4)cc3[C@@H]21	C diff growth -98.5
Cc1noc(C)c1S(=O)(=O)N(C)C[C@@H]1OCCCC[C@@H](C)Oc2ccc(NC(=O)Nc3ccc(F)cc3)cc2C(=O)N([C@@H](C)CO)C[C@@H]1C	none (no result: T cruzi growth)
CC(C)CC#Cc1ccc2c(c1)O[C@@H](CN(C)C(=O)C1CCOCC1)[C@@H](C)CN([C@H](C)CO)S2(=O)=O	none
